Bioassay records (PubChem BioAssay)
This is a sample that favours compounds with a hit; in the whole collection about 9% have one here.
BAZ2B block: BAZ2B (human) inhibition | Q9UIF8 | AlphaScreen BAZ2B-H3K14Ac peptide displacement | Potency, µM (series often up to 114 µM), usual class: inhibitors | actives 4.4% (n = 360,000); further: nearly all actives have a fitted effect of over 60% in size
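Protein-peptide AlphaScreen: BAZ2B 50 nM, b-H3K14Ac 50 nM, 1x PBS pH 7.4 + 0.01% Tween-20. Preincubation 30 min RT; cpd 30 min RT (top 110 uM); beads 20 min RT, light-protected.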
HP1b chromo inh: inhibitors of HP1-beta chromodomain binding to methylated histone tails; P83916; actives 0.56% (n = 390,000); AlphaScreen HP1-beta / biotin-H3K9me3 peptide binding; AID 540317; Potency, µM (titrated, usually from 114 µM), actives largely listed as inhibitors; further: nearly all actives have a fitted effect of over 70% in size
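Compound inhibition of the preformed complex between 50 nM HP1-beta and 50 nM biotinylated H3K9me3 peptide was read by AlphaScreen. Buffer was PBS pH 7.4 with 0.01% Tween-20. Incubations ran 30 min at room temperature, with 10 ug/mL donor/acceptor beads.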
PLK1 PBD block: blocks phosphopeptide binding to human PLK1 polo-box domain; P53350; Plk1 PBD binding of FITC phosphopeptide, fluorescence polarization; Potency, µM, most hits filed as inhibitors; actives 2.8% (n = 360,000); AID 720504; further: series mostly up to about 57 µM; nearly all actives have a fitted effect of over 65% in size
G9a inh: blocks human histone lysine methyltransferase G9a | G9a H3K9 monomethylation, AlphaScreen, 2 h | Potency, µM (top dose mostly 102 µM), actives largely listed as inhibitors | actives 8.8% (n = 350,000) | AID 504332; further: nearly all actives have a fitted effect of over 75% in size
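Using a bead-based AlphaScreen, monomethylated H3K9 product from 2 h room-temperature reactions (G9a 20 nM, peptide 500 nM, SAM 20 uM) was detected with 0.5 ug/mL rabbit anti-H3K9me1 antibody.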
ALOX12 inh: inhibitors of human 12S-lipoxygenase ALOX12; actives 1.1% (n = 580,000); purified 12hLO, xylenol orange hydroperoxide absorbance; Potency, µM (titrated, usually from 108 µM), most hits filed as inhibitors; P18054; AID 1671190
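Hydroperoxide product was detected by ferrous iron/xylenol orange as the 573 to 405 nm absorbance ratio. Arachidonic acid at 40 uM (final) was turned over for 30 min at room temperature by 150 nM human 12hLO, pH 7.0 Hepes buffer, after 15 min compound preincubation.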
JMJD2A Tudor: inhibitors of human JMJD2A Tudor domain. actives 4.4% (n = 390,000). AlphaScreen JMJD2A-Tudor / H3K4me3 peptide binding. O75164. Potency, µM (top dose mostly 114 µM), hits mostly inhibitors. AID 504339; further: nearly all actives have a fitted effect of over 50% in size
Each line names hits and unclear results; the compound was inactive in the other large screens. The call rests on the fitted dose curve; in most records, active means well fitted curve in the direction sought with a large enough effect; inconclusive means small, poorly fitted or top-dose-only effect, or another doubt; inactive means no such curve, though single readings can be large; an effect the other way counts as inactive or inconclusive.

O=C1C=CC(=O)N1c1ccc(I)cc1Cl	none (no result: HP1b chromo inh, PLK1 PBD block, ALOX12 inh, JMJD2A Tudor)
Nc1cccc(-c2cn3cccnc3n2)c1	PLK1 PBD block 30µM
COCCn1c(=S)[nH]c2cc(C(=O)NC(C)C)ccc2c1=O	BAZ2B block inconclusive, G9a inh 11µM, JMJD2A Tudor inconclusive
Cc1[nH]c2ccccc2c1/C=N/Nc1nc(Nc2ccccc2)nc(N2CCOCC2)n1	BAZ2B block 40µM, JMJD2A Tudor inconclusive (no result: G9a inh)
Cn1nc(C(F)(F)F)c(C#N)c1N1CCN(c2ccccn2)CC1	PLK1 PBD block 24µM, JMJD2A Tudor 50µM
COCCN1Cc2cccc(C(=O)Nc3cc(OC)ccc3OC)c2C1=O	none
CCOC(=O)C(NC(=O)CC)(Nc1ccc(S(=O)(=O)Nc2onc(C)c2C)cc1)C(F)(F)F (stereo unspecified)	PLK1 PBD block 27µM
Cc1cccc(NC(=O)CC(=O)Nc2cccc(C)c2)c1	none
CCOC(=O)C1CCN(C(=O)c2cc3ccc(OC)cc3[nH]2)CC1	none
Cc1ccccc1-c1nc(-c2c(C)noc2C)cc2cc(CN(C)C)oc12	none (no result: BAZ2B block, HP1b chromo inh, PLK1 PBD block, G9a inh, JMJD2A Tudor)
O=P(c1ccccc1)(c1ccccc1)C(O)c1ccccn1 (stereo unspecified)	BAZ2B block 20µM, JMJD2A Tudor inconclusive (no result: G9a inh)
CCCCCCCc1c(C#N)c(N)[nH]c(=S)c1C#N	BAZ2B block inconclusive, PLK1 PBD block 24µM, G9a inh inconclusive, ALOX12 inh inconclusive
Cc1ccc2nc(-c3cccc(N)c3)oc2c1	none
Cc1ccc(NC(=O)CSCc2cc(=O)n3nc(C4CC4)sc3n2)cc1	PLK1 PBD block 24µM, JMJD2A Tudor 32µM
COCc1c(C(=O)OCC(=O)c2ccc[nH]2)oc2ccccc12	none (no result: BAZ2B block, G9a inh)
CC1CCCCC1n1c(=S)[nH]c2ccccc2c1=O (stereo unspecified)	ALOX12 inh inconclusive
CCOc1cc(N2CCOCC2)c(OCC)cc1NCC(=O)N1CCN(Cc2ccccc2)CC1	BAZ2B block 20µM, HP1b chromo inh 20µM, JMJD2A Tudor 0.79µM (no result: G9a inh)
CCN(CC)CCSc1nc2c([nH]1)c(=S)n(C)c(=O)n2C	JMJD2A Tudor 18µM (no result: BAZ2B block, G9a inh)
CCN(CC)C(=O)CC(c1ccc(F)cc1)c1ccco1 (stereo unspecified)	G9a inh 14µM, ALOX12 inh inconclusive
COc1ccc2nc3oc(C(=O)NCCCOC(C)C)cc3cc2c1	none
COc1ccc(S(=O)(=O)NCc2ccc3c(c2)cc(C)n3C)cc1	G9a inh 70.8µM, JMJD2A Tudor inconclusive
CN(C)CC(C)(C)CNc1ccc(S(=O)(=O)N2CCCC2)cn1	none (no result: BAZ2B block, G9a inh)
O=C(COc1cccc(F)c1)Nc1nc(-c2ccccn2)cs1	PLK1 PBD block 11µM, ALOX12 inh inconclusive (no result: BAZ2B block, HP1b chromo inh, G9a inh, JMJD2A Tudor)
O=C(NCc1ccco1)/C(=C/c1ccco1)NC(=O)c1ccco1	G9a inh 40µM
CCCCN(Cc1ccco1)C(=O)c1cc2c(=O)[nH]c3ccc(C)cc3c2s1	none
CCOc1ccc(-c2cc(N3C(=O)Nc4ccccc4N3O)on2)cc1	ALOX12 inh inconclusive
COc1ccc(NC(=O)c2cc(C3CCCCN3C(=O)C3CCCCC3)on2)c(C)c1 (stereo unspecified)	none (no result: BAZ2B block, HP1b chromo inh, G9a inh, JMJD2A Tudor)
Cc1cccc(C(C)(C)C)c1OCCOCCN1CCCC1	G9a inh inconclusive, JMJD2A Tudor 2.2µM
CCc1ccc2c(c1)NC(c1ccc(C)cc1)=NC(c1cccs1)=N2	BAZ2B block 25µM, HP1b chromo inh inconclusive, G9a inh 13µM, JMJD2A Tudor 45µM (no result: PLK1 PBD block)
O=C(O)c1ccc(CSc2nc(-c3ccccc3)cc(C(F)(F)F)n2)cc1	PLK1 PBD block inconclusive
O=C(O)/C=C/C(=O)Nc1ccccc1-c1ccccc1	ALOX12 inh inconclusive
Cc1cc(C)cc(OCC(=O)N(Cc2ccc(N(C)C)cc2)C2CCS(=O)(=O)C2)c1 (stereo unspecified)	BAZ2B block 40µM, HP1b chromo inh inconclusive, JMJD2A Tudor 63µM
CCOc1cc(CNc2ccc(N3CCCCC3)cc2)cc(Br)c1OCC(=O)NC(C)(C)C	BAZ2B block 11µM, HP1b chromo inh inconclusive, G9a inh 10µM, ALOX12 inh inconclusive, JMJD2A Tudor 10µM
Cc1cccc(Cn2ccn(Cc3ccc(Cl)cc3)c(=O)c2=O)c1	BAZ2B block inconclusive (no result: PLK1 PBD block)
Cc1ccccc1CC(=O)N1[C@@H]2CC[C@H]1CC(NC(=O)c1ccncc1)C2 (stereo partly specified)	none (no result: BAZ2B block, HP1b chromo inh, PLK1 PBD block, G9a inh, JMJD2A Tudor)
CSc1ccc(C2C(C#N)=C(N)Oc3c2ccc(=O)c2c(C)oc(C)c32)cc1 (stereo unspecified)	BAZ2B block inconclusive, HP1b chromo inh inconclusive, G9a inh 32µM, ALOX12 inh inconclusive, JMJD2A Tudor 56µM
CC(C)Nc1nc(-c2ccccn2)nc(-c2ccccc2)c1C#N	none
CC(/C=C/c1ccccc1)=N/NC(=O)C(c1ccccc1)c1ccccc1	none (no result: BAZ2B block, HP1b chromo inh, PLK1 PBD block, G9a inh, JMJD2A Tudor)
O=C(Cn1c2[n+](c3ccc(C(F)(F)F)cc31)CCCCC2)c1cccc([N+](=O)[O-])c1	G9a inh inconclusive
COC(=O)c1ccc(Cl)cc1NC(=O)/C=C/c1ccc(C)o1	G9a inh inconclusive, ALOX12 inh inconclusive
Cc1[nH]c2ccc(OCc3ccccc3)cc2c1CCN1C(=O)OC(C)(C)C1(C)O (stereo unspecified)	BAZ2B block inconclusive, G9a inh 79µM, JMJD2A Tudor inconclusive
CC(C)=CCc1c(O)ccc2c1OC(c1ccc(O)c(O)c1)CC2=O (stereo unspecified)	BAZ2B block inconclusive, ALOX12 inh 28µM, JMJD2A Tudor inconclusive
CCc1ccc(C2CC(=O)NC(SCC(=O)OC(C)C)=C2C#N)cc1 (stereo unspecified)	G9a inh inconclusive
CN1N=C2c3ccccc3CCCC2C1c1ccc(F)cc1 (stereo unspecified)	G9a inh 79µM, ALOX12 inh 40µM
COc1ccc2[nH]c(=O)c(CNc3ccccc3OC)cc2c1	BAZ2B block inconclusive, G9a inh 35µM, JMJD2A Tudor inconclusive
COc1cccc(/C=N/NC(=O)c2ccc(-c3ccccc3)cc2)c1O	none
Cn1c(CN2CCCC2)nc2cc(NS(=O)(=O)c3ccccc3)ccc21	none
N#Cc1cnc(Sc2ccccc2)nc1	PLK1 PBD block 30µM, JMJD2A Tudor inconclusive
Cc1nc(SCC(=O)NC(=O)NCc2ccco2)nc(C)c1C	BAZ2B block inconclusive, G9a inh 50µM
CN(CCc1ccccn1)C(=O)CC1C(=O)NCCN1Cc1ccccc1C(F)(F)F (stereo unspecified)	G9a inh inconclusive
OC1CCN(Cc2ccc3ccccc3c2)CC1	BAZ2B block inconclusive, HP1b chromo inh inconclusive, G9a inh 11µM, ALOX12 inh inconclusive, JMJD2A Tudor 3.5µM
